Holding throughout (test): DAPPL (digital affinity profiling via proximity ligation, sequencing); 10 mM Tris-HCl pH 7.5, 50 mM NaCl, 1 mM DTT, 4% glycerol, room temperature, 30 min; GST-TFs on glutathione beads, 16-mer random dsDNA library, 0.1% formaldehyde crosslink after washing; high values mean tight binding
Assay [1] concerns the target T1, FEV (Homo sapiens, UniProt Q99581 1-238).
T1 sequence: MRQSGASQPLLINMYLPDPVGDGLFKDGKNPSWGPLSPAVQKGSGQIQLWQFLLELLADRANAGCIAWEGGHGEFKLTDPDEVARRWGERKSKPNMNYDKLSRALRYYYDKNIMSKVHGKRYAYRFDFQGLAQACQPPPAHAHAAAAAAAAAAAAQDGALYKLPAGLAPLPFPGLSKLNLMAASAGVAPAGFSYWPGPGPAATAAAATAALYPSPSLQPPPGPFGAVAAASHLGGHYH
To be noted: protein: recombinant; tags: N-terminal GST; dsDNA, one strand shown. In a few lines:
(§1)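 Beads coated with glutathione captured GST-fused human transcription factors that had been expressed in yeast, and the factors were then given DNA barcodes and pooled with a tag-only sample. The pools were incubated with 200 nmole of a random double-stranded 16-mer DNA library in Tris/NaCl/DTT/glycerol buffer for 30 min at room temperature, washed, crosslinked with 0.1% formaldehyde and proximity-ligated with BsaI/T4 ligase at 37 °C for 1 h. PCR amplification and Illumina NextSeq500 sequencing came last. Binding signal is each hexamer's read frequency for a factor divided by its frequency for the tag-only sample.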

Assay [2] concerns the target ETV5 (Homo sapiens, UniProt P41161 1-510). To be noted: protein: recombinant; tags: N-terminal GST; dsDNA, one strand shown. In a few lines:
as §1

Assay [3] has as its target HSF1 (Homo sapiens, UniProt Q00613 1-529). The settings on record: protein: recombinant; tags: N-terminal GST; chain copies: 3; dsDNA, one strand shown. In short, it runs like this: as §1
Assay [4] concerns the target T2, SPIC (Homo sapiens, UniProt Q8N5J4 1-248).
T2 sequence: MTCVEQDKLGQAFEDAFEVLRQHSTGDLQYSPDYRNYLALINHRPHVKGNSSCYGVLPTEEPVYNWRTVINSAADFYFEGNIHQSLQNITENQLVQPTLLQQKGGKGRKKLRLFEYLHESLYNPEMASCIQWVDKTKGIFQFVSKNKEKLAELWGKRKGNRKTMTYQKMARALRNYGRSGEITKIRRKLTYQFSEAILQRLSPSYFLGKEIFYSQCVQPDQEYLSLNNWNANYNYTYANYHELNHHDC
The settings on record: protein: recombinant; tags: N-terminal GST; dsDNA, one strand shown. In a few lines: as §1

For assay [5], the target named is ELF4 (Homo sapiens, UniProt Q99607 1-663). The settings on record: protein: recombinant; tags: N-terminal GST; dsDNA, one strand shown. In short, it runs like this: as §1
ELF4, sequence (Q99607 whole entry): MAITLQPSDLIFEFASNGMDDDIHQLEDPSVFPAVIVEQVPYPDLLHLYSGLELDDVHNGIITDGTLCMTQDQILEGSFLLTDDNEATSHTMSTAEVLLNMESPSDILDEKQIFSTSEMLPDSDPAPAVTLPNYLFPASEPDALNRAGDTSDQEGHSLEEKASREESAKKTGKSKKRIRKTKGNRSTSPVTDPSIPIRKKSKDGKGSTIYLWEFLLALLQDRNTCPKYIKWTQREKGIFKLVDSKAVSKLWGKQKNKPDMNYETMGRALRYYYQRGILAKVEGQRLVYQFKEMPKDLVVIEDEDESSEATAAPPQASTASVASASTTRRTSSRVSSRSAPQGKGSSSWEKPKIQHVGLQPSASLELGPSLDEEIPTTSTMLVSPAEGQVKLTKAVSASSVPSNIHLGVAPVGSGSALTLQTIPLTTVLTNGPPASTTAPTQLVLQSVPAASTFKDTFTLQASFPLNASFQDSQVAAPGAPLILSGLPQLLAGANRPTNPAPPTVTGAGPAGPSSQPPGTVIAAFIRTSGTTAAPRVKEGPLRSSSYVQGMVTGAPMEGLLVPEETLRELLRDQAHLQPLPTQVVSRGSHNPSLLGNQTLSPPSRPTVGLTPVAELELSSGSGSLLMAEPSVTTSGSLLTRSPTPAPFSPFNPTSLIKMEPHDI
Assay [6] deals with T3, ELK4 (Homo sapiens, UniProt P28324-2 1-405).
T3 sequence: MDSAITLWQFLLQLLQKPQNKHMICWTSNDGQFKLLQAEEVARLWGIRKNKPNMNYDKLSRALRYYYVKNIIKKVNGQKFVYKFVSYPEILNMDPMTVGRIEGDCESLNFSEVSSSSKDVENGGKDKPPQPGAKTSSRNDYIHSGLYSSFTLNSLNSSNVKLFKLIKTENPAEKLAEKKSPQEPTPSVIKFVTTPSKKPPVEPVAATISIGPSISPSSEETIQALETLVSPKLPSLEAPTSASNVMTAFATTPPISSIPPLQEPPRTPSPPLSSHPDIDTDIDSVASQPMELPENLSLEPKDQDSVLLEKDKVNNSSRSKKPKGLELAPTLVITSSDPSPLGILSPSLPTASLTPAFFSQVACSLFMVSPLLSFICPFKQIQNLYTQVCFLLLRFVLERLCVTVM
To be noted: protein: recombinant; tags: N-terminal GST; dsDNA, one strand shown. In short, it runs like this:
as §1

For assay [7], the target named is T4, ETV2 (Homo sapiens, UniProt O00321 1-342).
T4 sequence: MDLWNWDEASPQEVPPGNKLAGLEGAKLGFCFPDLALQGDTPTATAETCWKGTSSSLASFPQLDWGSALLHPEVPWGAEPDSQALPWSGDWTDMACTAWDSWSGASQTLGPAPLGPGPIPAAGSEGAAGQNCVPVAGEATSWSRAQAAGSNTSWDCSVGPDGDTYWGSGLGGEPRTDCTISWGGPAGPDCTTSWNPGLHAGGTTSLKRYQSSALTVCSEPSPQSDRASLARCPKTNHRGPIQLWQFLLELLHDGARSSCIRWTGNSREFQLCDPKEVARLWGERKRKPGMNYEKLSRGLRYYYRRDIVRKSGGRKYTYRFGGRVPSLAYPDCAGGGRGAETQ
The settings on record: protein: recombinant; tags: N-terminal GST; dsDNA, one strand shown. In a few lines: as §1

Assay [8] has as its target T5, ELF3 (Homo sapiens, UniProt P78545 1-371).
T5 sequence: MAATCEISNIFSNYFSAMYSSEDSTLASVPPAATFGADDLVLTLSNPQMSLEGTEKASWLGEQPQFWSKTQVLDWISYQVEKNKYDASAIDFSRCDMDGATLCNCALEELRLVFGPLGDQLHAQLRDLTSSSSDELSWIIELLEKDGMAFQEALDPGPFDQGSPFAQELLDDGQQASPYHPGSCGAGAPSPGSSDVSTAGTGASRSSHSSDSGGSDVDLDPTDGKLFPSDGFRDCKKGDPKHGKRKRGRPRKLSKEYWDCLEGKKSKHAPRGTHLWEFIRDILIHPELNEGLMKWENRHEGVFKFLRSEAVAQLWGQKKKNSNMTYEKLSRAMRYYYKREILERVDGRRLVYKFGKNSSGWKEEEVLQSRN
To be noted: protein: recombinant; tags: N-terminal GST; dsDNA, one strand shown. In a few lines: as §1

Assay [9] has as its target CRX (Homo sapiens, UniProt O43186 1-299). The settings on record: protein: recombinant; tags: N-terminal GST; dsDNA, one strand shown. In a few lines:
as §1

The target of assay [10] is ETV1 (Homo sapiens, UniProt P50549 1-477). The settings on record: protein: recombinant; tags: N-terminal GST; dsDNA, one strand shown. In short, it runs like this: as §1
ETV1, sequence (P50549 whole entry): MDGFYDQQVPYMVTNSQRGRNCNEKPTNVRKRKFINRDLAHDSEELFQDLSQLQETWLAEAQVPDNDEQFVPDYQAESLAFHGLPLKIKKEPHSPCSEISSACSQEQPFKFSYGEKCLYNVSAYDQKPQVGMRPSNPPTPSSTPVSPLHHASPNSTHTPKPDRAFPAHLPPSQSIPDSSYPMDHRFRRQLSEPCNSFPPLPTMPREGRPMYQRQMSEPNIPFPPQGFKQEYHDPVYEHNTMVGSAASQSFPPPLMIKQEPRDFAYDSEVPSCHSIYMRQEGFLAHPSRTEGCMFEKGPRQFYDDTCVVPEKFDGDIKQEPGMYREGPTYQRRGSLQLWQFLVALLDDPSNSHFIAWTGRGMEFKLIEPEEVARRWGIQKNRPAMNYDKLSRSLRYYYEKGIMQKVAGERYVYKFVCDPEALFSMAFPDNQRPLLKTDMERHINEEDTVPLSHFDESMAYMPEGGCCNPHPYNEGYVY

This note sets out measurements from publication PMC7862700, “An all-to-all approach to the identification of sequence-specific readers for epigenetic DNA modifications on cytosine”.

HSF1, sequence (Q00613 whole entry): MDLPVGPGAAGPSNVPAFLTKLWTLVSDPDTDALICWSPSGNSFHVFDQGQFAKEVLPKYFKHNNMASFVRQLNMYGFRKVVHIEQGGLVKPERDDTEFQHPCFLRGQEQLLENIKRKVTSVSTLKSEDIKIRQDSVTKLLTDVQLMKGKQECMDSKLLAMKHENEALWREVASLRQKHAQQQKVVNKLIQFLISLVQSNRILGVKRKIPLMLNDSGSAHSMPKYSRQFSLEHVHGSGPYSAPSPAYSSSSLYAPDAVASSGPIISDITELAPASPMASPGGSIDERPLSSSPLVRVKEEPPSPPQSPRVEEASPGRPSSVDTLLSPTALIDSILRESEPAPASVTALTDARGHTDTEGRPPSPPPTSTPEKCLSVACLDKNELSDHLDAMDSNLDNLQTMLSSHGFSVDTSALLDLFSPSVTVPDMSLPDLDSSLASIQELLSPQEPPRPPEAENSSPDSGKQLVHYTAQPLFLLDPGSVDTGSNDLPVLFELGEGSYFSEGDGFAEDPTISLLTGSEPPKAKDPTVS
ETV5, sequence (P41161 whole entry): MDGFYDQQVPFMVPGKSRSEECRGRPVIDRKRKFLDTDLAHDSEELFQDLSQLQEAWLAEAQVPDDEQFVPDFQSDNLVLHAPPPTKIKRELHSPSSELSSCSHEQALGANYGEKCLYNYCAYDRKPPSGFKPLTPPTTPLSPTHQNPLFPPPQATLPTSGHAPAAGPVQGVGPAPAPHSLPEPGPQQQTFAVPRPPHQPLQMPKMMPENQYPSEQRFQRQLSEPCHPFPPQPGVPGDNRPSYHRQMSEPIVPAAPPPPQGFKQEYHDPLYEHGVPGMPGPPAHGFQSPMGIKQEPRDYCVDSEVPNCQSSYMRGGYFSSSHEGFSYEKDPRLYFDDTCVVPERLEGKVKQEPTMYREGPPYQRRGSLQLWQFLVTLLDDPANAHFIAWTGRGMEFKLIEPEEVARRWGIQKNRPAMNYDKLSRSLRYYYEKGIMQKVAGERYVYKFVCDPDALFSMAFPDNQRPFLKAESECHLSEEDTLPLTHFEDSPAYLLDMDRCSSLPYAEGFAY
CRX, sequence (O43186 whole entry): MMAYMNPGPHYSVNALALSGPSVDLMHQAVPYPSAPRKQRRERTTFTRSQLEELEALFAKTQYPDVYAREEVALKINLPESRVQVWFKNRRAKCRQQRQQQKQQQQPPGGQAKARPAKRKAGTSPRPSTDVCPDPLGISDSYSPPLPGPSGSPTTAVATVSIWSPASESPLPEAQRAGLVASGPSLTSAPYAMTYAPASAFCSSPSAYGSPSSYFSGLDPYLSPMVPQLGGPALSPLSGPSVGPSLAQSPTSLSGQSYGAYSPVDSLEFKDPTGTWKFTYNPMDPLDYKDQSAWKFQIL

Take GAAAAT: the binding signal is 1.07 fold enrichment (6-mer frequency, TF over GST control) in assay [1]; 1.16 fold enrichment (6-mer frequency, TF over GST control) in assay [2]; 1.49 fold enrichment (6-mer frequency, TF over GST control) in assay [3]; 1.09 fold enrichment (6-mer frequency, TF over GST control) in assay [4]; 1.14 fold enrichment (6-mer frequency, TF over GST control) in assay [5]; 1.01 fold enrichment (6-mer frequency, TF over GST control) in assay [6]. Moreover, the binding signal in [7] is 1.17 fold enrichment (6-mer frequency, TF over GST control); in [8], 1.09 fold enrichment (6-mer frequency, TF over GST control); in [9], 1.2 fold enrichment (6-mer frequency, TF over GST control); in assay [10], 1.02 fold enrichment (6-mer frequency, TF over GST control).

For TCCATG, the binding signal in assay [1] is 1.11 fold enrichment (6-mer frequency, TF over GST control); in assay [2], 1.2 fold enrichment (6-mer frequency, TF over GST control); in [3], 1.1 fold enrichment (6-mer frequency, TF over GST control); in assay [4], 1.05 fold enrichment (6-mer frequency, TF over GST control); in [5], 1.16 fold enrichment (6-mer frequency, TF over GST control); in assay [6], 1.25 fold enrichment (6-mer frequency, TF over GST control). Besides, the binding signal is 1.2 fold enrichment (6-mer frequency, TF over GST control) in assay [7]; 1.25 fold enrichment (6-mer frequency, TF over GST control) in assay [8]; 1.13 fold enrichment (6-mer frequency, TF over GST control) in assay [9]; 1.09 fold enrichment (6-mer frequency, TF over GST control) in assay [10].

Take ATTTCC: the binding signal is 6.05 fold enrichment (6-mer frequency, TF over GST control) in assay [1]; 4.48 fold enrichment (6-mer frequency, TF over GST control) in assay [2]; 1.66 fold enrichment (6-mer frequency, TF over GST control) in assay [3]; 4.21 fold enrichment (6-mer frequency, TF over GST control) in [4]; 3.62 fold enrichment (6-mer frequency, TF over GST control) in [5]; 3.35 fold enrichment (6-mer frequency, TF over GST control) in assay [6]. Moreover, the binding signal in assay [7] was 4 fold enrichment (6-mer frequency, TF over GST control); in assay [8], 3.48 fold enrichment (6-mer frequency, TF over GST control); in assay [9], 1.5 fold enrichment (6-mer frequency, TF over GST control); in assay [10], 4.04 fold enrichment (6-mer frequency, TF over GST control).

As to GATTAT, the binding signal is 1.01 fold enrichment (6-mer frequency, TF over GST control) in [1]; 1.03 fold enrichment (6-mer frequency, TF over GST control) in assay [2]; 2.66 fold enrichment (6-mer frequency, TF over GST control) in [3]; 1.09 fold enrichment (6-mer frequency, TF over GST control) in assay [4]; 1.14 fold enrichment (6-mer frequency, TF over GST control) in assay [5]; 1.06 fold enrichment (6-mer frequency, TF over GST control) in assay [6]. The binding signal was 1.07 fold enrichment (6-mer frequency, TF over GST control) in [7]; 1.16 fold enrichment (6-mer frequency, TF over GST control) in [8]; 4.27 fold enrichment (6-mer frequency, TF over GST control) in assay [9]; 1.06 fold enrichment (6-mer frequency, TF over GST control) in assay [10].

With TAACCC, the binding signal was 1.26 fold enrichment (6-mer frequency, TF over GST control) in assay [1]; 1.31 fold enrichment (6-mer frequency, TF over GST control) in assay [2]; 1.3 fold enrichment (6-mer frequency, TF over GST control) in assay [3]; 1.35 fold enrichment (6-mer frequency, TF over GST control) in assay [4]; 1.32 fold enrichment (6-mer frequency, TF over GST control) in [5]; 1.2 fold enrichment (6-mer frequency, TF over GST control) in assay [6]. Besides, the binding signal in [7] is 1.17 fold enrichment (6-mer frequency, TF over GST control); in [8], 1.29 fold enrichment (6-mer frequency, TF over GST control); in assay [9] it was 1.77 fold enrichment (6-mer frequency, TF over GST control); in assay [10], 1.29 fold enrichment (6-mer frequency, TF over GST control).

Take ACTGAT: the binding signal in [1] was 1.19 fold enrichment (6-mer frequency, TF over GST control); in assay [2], 1.21 fold enrichment (6-mer frequency, TF over GST control); in assay [3], 1.22 fold enrichment (6-mer frequency, TF over GST control); in assay [4], 1.51 fold enrichment (6-mer frequency, TF over GST control); in assay [5] it was 1.23 fold enrichment (6-mer frequency, TF over GST control); in [6], 1.34 fold enrichment (6-mer frequency, TF over GST control). The binding signal in [7] was 1.19 fold enrichment (6-mer frequency, TF over GST control); in assay [8] it was 1.21 fold enrichment (6-mer frequency, TF over GST control); in assay [9] it was 1.38 fold enrichment (6-mer frequency, TF over GST control); in assay [10], 1.32 fold enrichment (6-mer frequency, TF over GST control).

Consider TAGCTT, for which the binding signal in [1] was 1.2 fold enrichment (6-mer frequency, TF over GST control); in [2], 1.31 fold enrichment (6-mer frequency, TF over GST control); in assay [3] it was 1.4 fold enrichment (6-mer frequency, TF over GST control); in [4] it was 1.28 fold enrichment (6-mer frequency, TF over GST control); in [5], 1.1 fold enrichment (6-mer frequency, TF over GST control); in [6], 1.21 fold enrichment (6-mer frequency, TF over GST control). Also, the binding signal in assay [7] is 1.15 fold enrichment (6-mer frequency, TF over GST control); in assay [8], 1.33 fold enrichment (6-mer frequency, TF over GST control); in assay [9] it was 1.83 fold enrichment (6-mer frequency, TF over GST control); in assay [10], 1.2 fold enrichment (6-mer frequency, TF over GST control).

On to AATATC, for which the binding signal was 1.56 fold enrichment (6-mer frequency, TF over GST control) in assay [1]; 1.53 fold enrichment (6-mer frequency, TF over GST control) in [2]; 1.49 fold enrichment (6-mer frequency, TF over GST control) in assay [3]; 1.49 fold enrichment (6-mer frequency, TF over GST control) in [4]; 1.44 fold enrichment (6-mer frequency, TF over GST control) in assay [5]; 1.48 fold enrichment (6-mer frequency, TF over GST control) in assay [6]. In addition, the binding signal in [7] was 1.73 fold enrichment (6-mer frequency, TF over GST control); in [8], 1.55 fold enrichment (6-mer frequency, TF over GST control); in assay [9], 1.55 fold enrichment (6-mer frequency, TF over GST control); in assay [10], 1.56 fold enrichment (6-mer frequency, TF over GST control).
